# Source: PubChem BioAssay (NCI)
# This is part of a sample that, as a whole, favours compounds with a hit. Of some 83,000 tested, about 20% had one in any assay.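 Interpretation: 100, growth as untreated; towards 0, rising growth inhibition; 0, no net growth; 0 to -100, cell death. Compounds scoring below 10 were considered active.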 Activity calls are given as the source filed them.
# Tested on: MDA-MB-468 breast
# Test: NCI-60 one-dose screen, 48 h (100 = growth as untreated, 0 = no growth, -100 = all killed)
# Settings: 10 µM unless noted
row,Structure (SMILES),growth
1,O=C(CCc1nnc(Cn2ccnc2)o1)c1nc2ccccc2[nH]1,108% (inactive)
2,O=c1c2ccccc2sc2c(NCCN3CCOCC3)nc3ccccc3c12,59.4% (inactive)
3,CCn1c(Cc2ccccc2Nc2c(Cl)cccc2Cl)nnc1SCC(=O)Nc1ccccc1C(F)(F)F,69.9% (inactive)
4,O=C(Nc1ncc(Cc2ccc(Cl)cc2)s1)c1ccc2c(c1)OCCO2,47.1% (inactive)
5,N=C(N)c1ccc(-c2ccc(-c3ccc(Cl)cc3)o2)o1,-21.5% (active)
6,O=C(Nc1ccncc1)C(=O)c1cn(S(=O)(=O)c2ccc(F)cc2)c2ccccc12,14.9% (inactive)
7,CCCCCCCCCCCCCCn1cc(C2=C(c3coc4ccc(OC)cc34)C(=O)NC2=O)c2ccccc21,104% (inactive)
8,COc1ccc(/C=C2\CCCC3=C2NC(N)=NC3c2ccc(OC)cc2)cc1 (centres undefined),-5.61% (active)
9,CCC(c1ccc(O)cc1)C(CC)c1ccc(O)c(F)c1 (centres undefined),69.5% (inactive)
10,COc1cc(C(=O)c2cnc(-c3cccc4[nH]ccc34)[nH]2)cc(OC)c1OC,-2.51% (active)
11,CCCCCCCCCCCCCCCC(=O)OC1[C@@H](OC(=O)CCCCCCCCCCCCCCC)[C@@H](C(=O)N[C@@H](CCCCN)C(=O)OC)O[C@H]1n1cnc2c(=O)[nH]c(NC(=O)C(C)C)nc21 (some centres undefined),83.1% (inactive)
12,CCCCCOc1ccc(/C=N/Nc2cc(C)nc3ccc(Cl)cc23)cc1,-29% (active)
13,Cc1cccc(Cc2cnc(NC(=O)c3ccc4nnsc4c3)s2)c1,94.8% (inactive)
14,NS(=O)(=O)c1ccc(Nc2nc(N/N=C/c3c[nH]c4ccccc34)nc(Nc3ccccc3)n2)cc1,52.7% (inactive)
